According to PubChem BioAssay (NCI):
The panel holds about 83,000 compounds, 20% with a hit somewhere; the sample as a whole holds those more often.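 Plates (96-well) were seeded with cells, treated with compound at one concentration, and incubated for 48 hours before percent growth was determined.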 Unmarked numbers belong to inactive results. Calls of active or inactive are those of the source. The calls were made as follows: active = growth percent below 10; inactive = the rest.

How the values were obtained:
Test in all cases: NCI-60 one-dose screen, 48 h (100 = growth as untreated, 0 = no growth, -100 = all killed)
Details in all cases: 10 µM unless noted
[1] = test system: DU-145 prostate
[2] = test system: K-562 leukemia
[3] = test system: MALME-3M melanoma
[4] = test system: MDA-MB-231 breast
[5] = test system: RXF 393 renal
[6] = test system: SF-268 CNS
[7] = test system: SF-295 CNS
[8] = test system: SF-539 CNS
[9] = test system: UACC-257 melanoma
[10] = test system: M14 melanoma
[11] = test system: HCT-15 colon
[12] = test system: HT29 colon
[13] = test system: SNB-75 CNS
[14] = test system: SNB-19 CNS
[15] = test system: U251 CNS
[16] = test system: PC-3 prostate
[17] = test system: SK-MEL-5 melanoma
[18] = test system: UACC-62 melanoma
[19] = test system: LOX IMVI melanoma
[20] = test system: SK-MEL-28 melanoma

Compound	growth [1]	growth [2]	growth [3]	growth [4]	growth [5]	growth [6]	growth [7]	growth [8]	growth [9]	growth [10]	growth [11]	growth [12]	growth [13]	growth [14]	growth [15]	growth [16]	growth [17]	growth [18]	growth [19]	growth [20] [%]
CC(C)c1[nH]ncc1-c1nc2ccc3[nH]ncc3c2c2c1CCCC2	33.9%	42%	52.6%	35.6%	-8.2% (active)	36.7%	43.1%	23%	44%	37.1%	37.5%	35%	-3.19% (active)	40.4%	37.7%	44.2%	45.2%	34.1%	23.6%	
COc1c(B(O)O)cccc1-c1nc2ccc3[nH]ncc3c2c2c1CCCC2	11.1%	38.5%	82.6%	25.2%	-15.8% (active)	23.2%	34.8%	0.769% (active)	34%	58.1%	25.4%	37.9%	-2.29% (active)	12.5%	13.2%	18.4%	42.3%	26.6%	-15.4% (active)	
C/C=C(\C)C(C(=O)NC1CCCCC1)N(C(=O)C1CCc2cc(F)ccc2O1)c1ccc([N+](=O)[O-])cc1 (stereo not given)	105%	80.7%	92.4%	77.7%	98.4%	87%	82.5%	92.8%	93%	82.4%	74%	74.4%	72.8%	85.7%	93.1%	72.7%	42.1%	70.1%	87.7%	
COc1cccc(CC(C)=C(c2ccc(OCCCN(C)C)cc2)c2ccc(OCCCN(C)C)cc2)c1	-94.4% (active)	-67.5% (active)	-87% (active)	-82.2% (active)	-89.5% (active)	-81.8% (active)	-68.2% (active)	-91.6% (active)	-82.3% (active)	-80% (active)	-78.4% (active)	-81.5% (active)	-94.9% (active)	-72.1% (active)	-94.8% (active)	-89.4% (active)	-95.3% (active)	-84.7% (active)	-79.6% (active)	
O=C(CI)NCCNc1cccc2c(S(=O)(=O)O)cccc12	96.3%	110%	103%	93.5%	101%	93.3%	98.5%	105%	108%	98.4%	98.6%	110%	96.9%	89.7%	105%	102%	99.6%	89.5%	103%	
COc1cc2nccc(Oc3ccc(NC(=O)C4(C(=O)Nc5ccc(F)cc5)CC4)cc3)c2cc1OC(=O)c1ccc(N)cc1	45.3%	-20.9% (active)	26%	-1.25% (active)	-10.4% (active)	29.4%	-74.6% (active)	-1.2% (active)	33.5%	10.8%	25.9%	1.03% (active)	-34.6% (active)	37.6%	7.81% (active)	25.4%	34%	40.1%	-51.4% (active)	
COc1cc(CN2CCO[C@H](COc3cccc(F)c3)C2)ccc1Cl	41.5%	21.1%	63.8%	33.2%	79.3%	48.2%	28%	59.5%	19.2%	39.1%	26.3%	42.6%	45%	29.8%	27.5%	27.8%	37.7%	44.7%	50.7%	
O=C(OCc1ccc2c(Br)cc(Br)c(O)c2n1)c1cc2ccccc2[nH]1	-91.6% (active)	1.14% (active)	-85.5% (active)	-81.9% (active)	-91.4% (active)	-51.5% (active)	68.5%	-96.3% (active)	-64.6% (active)	-64.7% (active)	-66.7% (active)	-82.5% (active)	-46.3% (active)	45.6%	22.7%	-55.6% (active)	-47.5% (active)	-83% (active)	-93.4% (active)	
COc1ccc(C2CC(c3ccc(Nc4ccnc5cc(Cl)ccc45)cc3)=NN2c2ccccc2)cc1 (stereo not given)	105%	67.9%	94.4%	103%	109%	108%	107%	88.2%	97.4%	99.6%	87.2%	52%	104%	109%	81.9%	78%	79.9%	95%	100%	
CN(C)c1ccc(/C=N/Nc2nnc3n2N=C(c2ccc(Cl)cc2)CS3)cc1	100%	79%	128%	101%	69.7%	97.8%	101%	103%	106%	100%	92.5%	105%	96.3%	89.6%	95%	82.1%	92.1%	98.6%	98.8%	
CCN(CC)CCCC(C)Nc1cnc(C(=O)Nc2ccc(Cl)c3cccnc23)cn1 (stereo not given)	53.1%	-45.8% (active)	-71.8% (active)	-29.7% (active)	18.7%	35.8%	63%	-73.6% (active)	-33% (active)	-73.1% (active)	3.73% (active)	-49.4% (active)	41.7%	49.6%	-35.3% (active)	39.4%	-3.7% (active)	-52.4% (active)	-83.9% (active)	
N#Cc1nc(-c2ccc(Cl)cc2)cc(-c2ccc(Nc3nc(N4CCCCC4)nc(N4CCCCC4)n3)cc2)c1N	105%	105%	107%	114%	115%	101%	101%	103%	105%	104%	108%	113%	81.5%	104%	102%	91.6%	97.6%	106%	95.8%	
CNC(=O)c1cc(Oc2ccc(NC(=O)c3nc(S(C)(=O)=O)sc3-c3ccc(F)cc3)cc2)ccn1	-57.5% (active)	86.8%	94.5%	119%	104%	98.8%	95.3%	97.4%	65.7%	87.8%	86.4%	4.79% (active)	113%	84.4%	86.6%	71.1%	90.3%	93.3%	45.7%	
Fc1ccc2c(CN3CCO[C@H](COc4cccc(Cl)c4)C3)c[nH]c2c1	42.6%	32.1%	81.9%	66.8%	82.9%	81.1%	41.1%	56.7%	53.6%	54.4%	59.1%	47.4%	59%	56.8%	44.7%	36.7%	63.4%	60.2%	45.9%	
c1ccc(-c2[nH]c3ccccc3c2-c2ccccc2)cc1	99.7%	83.4%	93.9%	84.7%	149%	106%	87.9%	84.6%	101%	89.5%	79.6%	88.4%	84.7%	97.5%	87.8%	79.4%	104%	75.8%	79.8%	119
COc1ccc(/C=C2\Cc3c(Br)cccc3C2=O)c(OC)c1	87.4%	64%	60.2%	58%	80.9%	73.6%	67.5%	73.4%	98.2%	47%	51.1%	64.4%	70.7%	53.3%	55.6%	81.1%	47.9%	38.9%	59.9%	
